Experimental data: the supplement of paper PMC9262897, “Low-cost anti-mycobacterial drug discovery using engineered E. coli” (Nature Communications, 2022)
Where a name gives a salt, the structure may show the parent alone. ± gives the standard deviation of the averaged measurements.

Columns and labels:
Assay in all cases: growth (OD600 after 10 h); higher = more growth (less inhibition)
[1] = tested on: E. coli TESEC Alr+ wild-type control; details: compound 0.1 mM; raw OD600 reference: median of DMSO wells 0.241, cell-free background 0.041
Method: (§1)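 TESEC Mtb Alr E. coli, or the Alr+ wild-type control, in 384-well plates with Prestwick library compounds at 0.1 mM and 1% DMSO, across arabinose induction levels of 1E3 to 1E7 nM. Growth is read as OD600 after 10 h at 37 °C in triplicate biological replicates.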

[2] = tested on: E. coli TESEC Mtb Alr; details: compound 0.1 mM
Method: as §1

[3] = tested on: E. coli TESEC Mtb Asd; details: compound 0.1 mM
Method: (§2)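 TESEC E. coli strains in which the native enzyme is deleted and replaced by arabinose-inducible Mtb Asd, DapB, CysH or TrpD, each grown in its selective medium. Strains were screened against the Prestwick library at 0.1 mM and 1% DMSO in 384-well format at low and high arabinose induction. Growth is read as OD600 after 10 h in triplicate.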

[4] = tested on: E. coli TESEC Mtb DapB; details: compound 0.1 mM
Method: as §2

[5] = tested on: E. coli TESEC Alr+ wild-type control; details: compound 0.1 mM; raw OD600 reference: median of DMSO wells 0.49, cell-free background 0.052
Method: (§3)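 TESEC Mtb Alr E. coli (ΔaraC ΔtolC ΔentC Δalr ΔdadX, arabinose-inducible Mtb Alr) or the Alr+ wild-type control strain, grown in defined M9-fructose medium without D-alanine in 96-well plates with Prestwick library compounds at 0.1 mM and 1% DMSO. Low Alr induction is 0.1 µM arabinose and high induction is 10 mM arabinose.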

[6] = tested on: E. coli TESEC Mtb Alr; details: compound 0.1 mM; remark: listed apart in the source
Method: as §3

[7] = arabinose 1000 nM, raw OD600 reference: median of DMSO wells 0.294, cell-free background 0.041
[8] = arabinose 10000 nM, raw OD600 reference: median of DMSO wells 0.264, cell-free background 0.041
[9] = arabinose 100000 nM, raw OD600 reference: median of DMSO wells 0.201, cell-free background 0.041
[10] = arabinose 1000000 nM, raw OD600 reference: median of DMSO wells 0.193, cell-free background 0.041
[11] = arabinose 10000000 nM, raw OD600 reference: median of DMSO wells 0.146, cell-free background 0.041
[12] = arabinose induction (level): High, raw OD600 reference: median of DMSO wells 0.331, cell-free background 0.041
[13] = arabinose induction (level): Low, raw OD600 reference: median of DMSO wells 0.417, cell-free background 0.041
[14] = arabinose induction (level): High, raw OD600 reference: median of DMSO wells […], cell-free background 0.041
[15] = arabinose induction (level): Low, raw OD600 reference: median of DMSO wells 0.227, cell-free background 0.041
[16] = arabinose 100 nM, raw OD600 reference: median of DMSO wells 0.413, cell-free background 0.052
[17] = arabinose 10000000 nM, raw OD600 reference: median of DMSO wells […], cell-free background 0.052

SMILES	growth [1]	growth [2, 7]	growth [2, 8]	growth [2, 9]	growth [2, 10]	growth [2, 11]	growth [3, 12]	growth [3, 13]	growth [4, 14]	growth [4, 15]	growth [5]	growth [6, 16]	growth [6, 17]
C=C1c2cccc(O)c2C(O)=C2C(=O)[C@]3(O)C(O)=C(C(N)=O)C(=O)[C@@H](N(C)C)[C@@H]3[C@@H](O)[C@H]12 [Methacycline hydrochloride]	0.0468 ± 0.0013	0.0453 ± 0.00098	0.0468 ± 0.0019	0.0492 ± 0.0052	0.0489 ± 0.0047	0.0481 ± 0.0026	0.05743 ± 0.00057	0.0548 ± 0.0016	0.0592 ± 0.0012	0.0603 ± 0.0025	0.0598 ± 0.0011	0.0587 ± 0.0009	0.066 ± 0.0023
O=C1O[C@H]([C@@H](O)CO)C(O)=C1O [Ascorbic acid]	0.255 ± 0.0052	0.303 ± 0.0086	0.249 ± 0.007	0.22 ± 0.043	0.186 ± 0.0041	0.157 ± 0.0037	0.374 ± 0.076	0.445 ± 0.06	0.187 ± 0.0051	0.209 ± 0.0043	0.483 ± 0.056	0.387 ± 0.024	0.35 ± 0.028
O=C1CCc2ccc(OCCCCN3CCN(c4cccc(Cl)c4Cl)CC3)cc2N1 [Aripiprazole]	0.171 ± 0.013	0.243 ± 0.021	0.298 ± 0.02	0.15 ± 0.005	0.1175 ± 0.001	0.159 ± 0.006	0.21 ± 0.022	0.391 ± 0.036	0.177 ± 0.011	0.213 ± 0.021	0.418 ± 0.077	0.0572 ± 0.0048	0.0531 ± 0.0021
C#C[C@]1(O)CC[C@H]2[C@@H]3CCc4cc(OC)ccc4[C@H]3CC[C@@]21C [Ethynylestradiol 3-methyl ether]	0.193 ± 0.01	0.279 ± 0.0063	0.262 ± 0.013	0.184 ± 0.015	0.163 ± 0.0052	0.149 ± 0.0072	0.383 ± 0.025	0.413 ± 0.06	0.204 ± 0.031	0.226 ± 0.025	0.564 ± 0.025	0.405 ± 0.011	0.348 ± 0.024
C[C@]12CC[C@@H]3c4ccc(O)cc4CC[C@H]3[C@@H]1CC[C@@H]2O [Estradiol-17 beta]	0.125 ± 0.012	0.118 ± 0.052	0.214 ± 0.0069	0.157 ± 0.011	0.129 ± 0.0023	0.141 ± 0.0021	0.199 ± 0.0073	0.22 ± 0.0098	0.196 ± 0.0064	0.204 ± 0.012	0.43 ± 0.017	0.399 ± 0.012	0.218 ± 0.0046
CC[N+](CC)(CC(=O)Nc1c(C)cccc1C)Cc1ccccc1 [Denatonium benzoate]	0.216 ± 0.0039	0.27 ± 0.0093	0.254 ± 0.006	0.182 ± 0.034	0.173 ± 0.014	0.132 ± 0.0092	0.401 ± 0.018	0.46 ± 0.0089	0.189 ± 0.015	0.224 ± 0.024	0.439 ± 0.016	0.402 ± 0.018	0.338 ± 0.02
Nc1ccn([C@H]2CC[C@@H](CO)O2)c(=O)n1 [Zalcitabine]	0.246 ± 0.0044	0.2977 ± 0.0013	0.279 ± 0.014	0.198 ± 0.035	0.172 ± 0.0063	0.1518 ± 0.00067	0.288 ± 0.037	0.407 ± 0.035	0.204 ± 0.015	0.24 ± 0.04	0.4783 ± 0.0003	0.409 ± 0.016	0.353 ± 0.02
